The target in the assay is furin, P09958. Kind of assay: furin cleavage Z-score vs untreated control; higher = more cleavage, active = 3.5 or more, inactive = 1 or less, 8 variable residues between constant flanks. A digest of the protocol: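 The cleavage Z-score was derived for purified furin acting on 8-mer peptides held on magnetic beads and fused to a cDNA oligonucleotide. Digests lasted 7.5, 15 or 30 min at 1:10 enzyme:substrate in 50 mM HEPES pH 7.5 with CaCl2 and NaCl. Sequencing counts of released DNA, log-transformed against furin-free reactions, were lowess-adjusted and scaled by median absolute deviation.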
Sequence of furin, P09958 (P09958 whole entry, the tested form may be a part): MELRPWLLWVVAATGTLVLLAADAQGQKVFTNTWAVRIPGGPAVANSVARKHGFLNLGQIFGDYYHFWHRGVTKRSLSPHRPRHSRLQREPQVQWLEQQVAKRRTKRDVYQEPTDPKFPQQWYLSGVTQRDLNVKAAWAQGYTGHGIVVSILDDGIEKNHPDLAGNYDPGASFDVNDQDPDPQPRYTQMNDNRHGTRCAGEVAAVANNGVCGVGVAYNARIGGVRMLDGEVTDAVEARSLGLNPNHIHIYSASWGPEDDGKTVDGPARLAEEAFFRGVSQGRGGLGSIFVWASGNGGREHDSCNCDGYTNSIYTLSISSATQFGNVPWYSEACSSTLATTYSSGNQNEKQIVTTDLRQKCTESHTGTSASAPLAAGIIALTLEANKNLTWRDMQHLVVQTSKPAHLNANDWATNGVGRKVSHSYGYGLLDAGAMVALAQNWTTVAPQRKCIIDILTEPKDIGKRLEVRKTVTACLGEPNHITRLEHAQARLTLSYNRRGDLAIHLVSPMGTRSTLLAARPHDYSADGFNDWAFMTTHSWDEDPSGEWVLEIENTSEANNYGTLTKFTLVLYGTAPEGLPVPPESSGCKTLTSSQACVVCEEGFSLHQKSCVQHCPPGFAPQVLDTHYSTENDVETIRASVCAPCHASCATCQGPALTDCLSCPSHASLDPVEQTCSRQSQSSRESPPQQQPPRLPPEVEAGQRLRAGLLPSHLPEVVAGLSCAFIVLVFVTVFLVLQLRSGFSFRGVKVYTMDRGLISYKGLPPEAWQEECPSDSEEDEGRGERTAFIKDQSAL

The text below walks through data of the supplement of paper PMC3545927.

Some of the results follow. How many sequences the whole screen found active is unknown.

For the sequence CAEVPCHRMSAGNASASA [HC2386], the “furin cleavage Z-score” value was 0.401 (inactive) (7.5 min), 1.85 (15 min) and -1.19 (inactive) (30 min).
In the same order, the values of CAGRTWAQPGAGNASASA [HC197] are 0.399 (inactive), 0.197 (inactive) and -2.32 (inactive).
On to CATHPCSGSWAGNASASA [HC1855], for which the “furin cleavage Z-score” value is, setting by setting: (7.5 min) -0.725 (inactive); (15 min) 0.134 (inactive); (30 min) -0.569 (inactive).
Turning to CARLRRSLGEAGNASASA [FS-1830], the “furin cleavage Z-score” value (7.5 min) is 4.48 (active), the “furin cleavage Z-score” value (15 min) was 6.54 (active) and the “furin cleavage Z-score” value (30 min) was 5.36 (active).
For CARIGRAVRPAGNASASA [FS-1720], in that order: 6.17 (active), 6.97 (active) and 7.91 (active).
In the case of CADSSRSVRPAGNASASA [FS-1518], the “furin cleavage Z-score” value is -1.18 (inactive) (7.5 min), -0.293 (inactive) (15 min) and 0.507 (inactive) (30 min).
CARTPRAVRPAGNASASA [FS-2241]: the “furin cleavage Z-score” value is 4.95 (active) (7.5 min), 5.05 (active) (15 min) and 7.16 (active) (30 min).
In the same order, the values of CAREKKSASWAGNASASA [FS-3244] are -1.37 (inactive), -1 (inactive) and 0.389 (inactive).
In the same order, the values of CANDVVCCSMAGNASASA [HC2121] are 0.854 (inactive), 0.345 (inactive) and 0.79 (inactive).
Consider CADIMEECSQAGNASASA [HC1804], for which the “furin cleavage Z-score” value (7.5 min) was -0.826 (inactive), the “furin cleavage Z-score” value (15 min) was -1.93 (inactive) and the “furin cleavage Z-score” value (30 min) is 0.332 (inactive).
In the same order, the values of CAVEECSQHLAGNASASA [HC1670] are 0.23 (inactive), 0.997 (inactive) and -0.342 (inactive).
For CAELVVCCSMAGNASASA [HC2125], in that order: -0.0192 (inactive), -0.743 (inactive) and -0.249 (inactive).
For CAVVCCSMRYAGNASASA [HC2073], in that order: 0.763 (inactive), 0.207 (inactive) and 0.313 (inactive).
As to CAVLHRRRRYAGNASASA [FS-891], the “furin cleavage Z-score” value runs as follows: (7.5 min) 9.61 (active); (15 min) 10.5 (active); (30 min) 9.16 (active).
In the same order, the values of CAKRWRRRRYAGNASASA [FS-1350] are 10.3 (active), 12 (active) and 9.1 (active).
In the same order, the values of CAVVKRPRRYAGNASASA [FS-314] are 9.96 (active), 10.8 (active) and 10 (active).
In the same order, the values of CARMIRTNEAAGNASASA [FS-3000] are 0.282 (inactive), 0.0077 (inactive) and 0.743 (inactive).
As to CAHRSRDGRYAGNASASA [FS-797], the “furin cleavage Z-score” value was 0.199 (inactive) (7.5 min), 1.41 (15 min) and 0.834 (inactive) (30 min).
In the same order, the values of CAVLARMMRPAGNASASA [FS-966] are -0.155 (inactive), 0.612 (inactive) and -0.556 (inactive).
In the same order, the values of CAVVKCSMSYAGNASASA [HC2034] are 0.0381 (inactive), 0.000409 (inactive) and 0.298 (inactive).
For CARMIRRRRYAGNASASA [FS-1652], in that order: 10.9 (active), 13.2 (active) and 9.13 (active).
For CAVLEDGVNYAGNASASA [HC239], the “furin cleavage Z-score” value was -0.545 (inactive) (7.5 min), -2.21 (inactive) (15 min) and 0.0229 (inactive) (30 min).
For CAYMSKAHGIAGNASASA [HC794], in that order: -0.614 (inactive), -0.299 (inactive) and 0.089 (inactive).
In the case of CANYTIFKIRAGNASASA [HC472], the “furin cleavage Z-score” value by setting is: (7.5 min) -0.135 (inactive); (15 min) 0.367 (inactive); (30 min) -0.43 (inactive).
In the same order, the values of CAELPCHRPSAGNASASA [HC2325] are 0.967 (inactive), -0.4 (inactive) and 0.0984 (inactive).
In the same order, the values of CAEVPCHWPSAGNASASA [HC2368] are -0.575 (inactive), -0.478 (inactive) and 0.531 (inactive).
In the same order, the values of CAVVCCQMSYAGNASASA [HC119] are -0.852 (inactive), -0.183 (inactive) and 0.623 (inactive).
Turning to CADKNQVEGEAGNASASA [HC686], the “furin cleavage Z-score” value was -0.934 (inactive) (7.5 min), -0.739 (inactive) (15 min) and -1.82 (inactive) (30 min).
In the same order, the values of CAAKLMPQLPAGNASASA [HC1159] are 0.255 (inactive), -0.546 (inactive) and 0.241 (inactive).
For CALTLRMRRYAGNASASA [FS-1032], in that order: 9.91 (active), 10.2 (active) and 11.2 (active).
CAMNSRKGRYAGNASASA [FS-1237]: the “furin cleavage Z-score” value is 1.23 (7.5 min), 0.312 (inactive) (15 min) and 2.34 (30 min).
In the same order, the values of CALTLSPYYKAGNASASA [HC575] are -0.934 (inactive), -0.768 (inactive) and -0.313 (inactive).
For the sequence CALVRRRRRYAGNASASA [FS-462], the “furin cleavage Z-score” value is, setting by setting: (7.5 min) 11 (active); (15 min) 12.3 (active); (30 min) 9.67 (active).
On to CAAHDGAGKRAGNASASA [HC1557], for which the “furin cleavage Z-score” value was -0.0785 (inactive) (7.5 min), 0.342 (inactive) (15 min) and 0.362 (inactive) (30 min).
In the same order, the values of CAVEMEECSQAGNASASA [HC1790] are 0.132 (inactive), -1.38 (inactive) and -1.19 (inactive).
For CATTPCSGNWAGNASASA [HC1921], in that order: 0.659 (inactive), 0.815 (inactive) and -0.795 (inactive).
In the same order, the values of CAPVGSQLPCAGNASASA [HC1238] are 0.473 (inactive), -1.27 (inactive) and 0.372 (inactive).
Take CAGVRATRKTAGNASASA [HC183]: the “furin cleavage Z-score” value is, setting by setting: (7.5 min) 0.267 (inactive); (15 min) 0.577 (inactive); (30 min) 0.344 (inactive).
In the same order, the values of CAIREVPCHRAGNASASA [HC2424] are -0.0693 (inactive), 1.33 and 2.41.
In the same order, the values of CAVIQMYTNVAGNASASA [HC709] are 0.334 (inactive), -0.0874 (inactive) and -1.04 (inactive).
In the same order, the values of CARAKRRWAPAGNASASA [FS-2638] are 0.9 (inactive), 1.95 and 0.773 (inactive).
Turning to CARAYRSSMRAGNASASA [FS-2894], the “furin cleavage Z-score” value is -1.12 (inactive) (7.5 min), -1.44 (inactive) (15 min) and -1.22 (inactive) (30 min).
In the same order, the values of CARAKRPLMVAGNASASA [FS-2884] are 0.123 (inactive), 1.97 and -0.869 (inactive).
In the same order, the values of CARAKRRAIRAGNASASA [FS-2637] are 10.3 (active), 11.4 (active) and 9.08 (active).
In the same order, the values of CARAKREEKKAGNASASA [FS-2634] are 3.98 (active), 2.96 and 4.64 (active).
In the case of CARAKRTTKRAGNASASA [FS-3241], the “furin cleavage Z-score” value reads like this: (7.5 min) 8.36 (active); (15 min) 10.4 (active); (30 min) 9.38 (active).
For CARAKRAFLPAGNASASA [FS-1991], in that order: 3.35, 4.79 (active) and 6.29 (active).
